Test results published in PubChem BioAssay (NCI).
This is part of a sample that, as a whole, favours compounds with a hit. Of some 83,000 tested, about 20% had one in any assay.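 Note: values are percent growth. 100 is the growth of untreated cells, values between 100 and 0 indicate rising inhibition; between -100 and 0 indicates cell death.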 Values without a mark were called inactive. The source made the active and inactive calls. Rule for the calls: active = growth percent below 10; inactive = the rest.

The compounds below were run on HL-60(TB) leukemia (assay: NCI-60 one-dose screen, 48 h (100 = growth as untreated, 0 = no growth, -100 = all killed)). Conditions: 10 µM unless noted.

SMILES	growth
COc1c(N2CC3CCCN(C(C)=O)C3C2)c(F)cc2c(=O)c(C(=O)N[C@H]3C(O)[C@@H](O)C(CO)O[C@H]3O)cn(C3CC3)c12 (stereo partly specified)	103%
CCCCCCCCCCCCCCCCOC(=O)c1c(C)[nH]c(/C=C2\N=C(c3ccc[nH]3)C=C2OC)c1C	62.2%
CC[C@]12C=CCN3CC[C@@]4(c5cc([C@H]6CCC(=O)N6)c(OC)cc5N(C)[C@H]4[C@@](O)(C(=O)OC)[C@@H]1OC(C)=O)[C@@H]32	109% [2.5 µM]
O=C1c2cc3c(cc2-c2c1c1cc(F)c(F)cc1c(=O)n2CCCn1ccnc1)OCO3	-15.4% (active)
COc1ccc(-c2nnc(N3CCN(C(=O)CN4CCN(c5ccccc5)CC4)CC3)nc2-c2ccc(OC)cc2)cc1	-58.6% (active)
Nc1cc(Cl)c(S(N)(=O)=O)cc1S(N)(=O)=O	104%
CCc1ccc(-c2cn3ccnc3c(-c3ccc4ncn(Cc5ccccc5)c4c3)n2)cc1	60.4%
COc1ccc(Cl)cc1Nc1nc(C(F)(F)F)ccc1C(=O)NN	23.3%
CCOC(=O)c1ccc(N2C(=O)C(Cl)(c3ccccc3)C2c2ccco2)cc1 (stereo unspecified)	66%
N#Cc1ccc(NC(=O)Nc2nc3ccc(OC(F)(F)F)cc3s2)cc1	-47% (active)
Cc1ccc(C(=O)Nc2ccc(CN3CCN(C)CC3)c(C(F)(F)F)c2)cc1C#Cc1cnc(N)c2ccc(F)cc12	-25.4% (active)
C=C1C(=O)O[C@H]2[C@H]1CC/C(COC(=O)CCSSCCC(=O)OC/C1=C/CC[C@@]3(C)O[C@H]3[C@H]3OC(=O)C(=C)[C@@H]3CC1)=C\CC[C@@]1(C)O[C@@H]21	-47.9% (active)
CCC(C)CC(N)O (stereo unspecified)	120%
O=C(O)/C=C/c1cn(-c2ccccc2)nc1-c1ccc(F)cc1	103%
C=C1C(=O)O[C@H]2[C@H]1CC/C(Cn1cc(CNC(=O)/C=C/c3c[nH]c4ccccc34)nn1)=C\CC[C@@]1(C)O[C@@H]21	29.9%
COc1cc(C)cc2oc3oc(=O)c(-c4csc(-c5cc6ccccc6oc5=O)n4)cc3c(=O)c12	115%
COc1ccccc1-n1c(-c2csc(NC(C)=O)n2)n[nH]c1=S	96.6%
Cc1ccccc1-c1cc(-c2ccc(Br)s2)[nH]c(=O)c1C#N	82%

SMILES	growth
CCOC(=O)CC(C)=N	93.9%
CC(C)(C)c1ccc(N2CSC(=S)N(c3ccc(C(C)(C)C)cc3)C2)cc1	92.7%
CCOC(=O)CNS(=O)(=O)CC(=O)c1ccccc1	102%
COc1ccc(-c2nc3ccc(-c4nc5ccc(N6CCN(c7ccncc7)CC6)cc5[nH]4)cc3[nH]2)cc1OC	35.3%
O=S(=O)(Nc1ncccn1)c1ccc(Nc2ccc3nnc(-c4ccncc4)n3n2)cc1	101%
O=C(O)c1ccc([N+](=O)[O-])cc1S(=O)(=O)O	108%
CCS(=O)(=O)c1ncnc2nc[nH]c12	101%
O=c1[nH]cc(Nc2cc(Cl)c3nonc3c2[N+](=O)[O-])c(=O)[nH]1	75.8%
Cc1c(C(=O)/C=C/Nc2c(Cl)cc(S(N)(=O)=O)cc2Cl)sc2nc3ccccc3n12	101%
N/C(=N\OC(=O)c1ccccc1)C(Cc1ccccc1)C(=O)NOC(=O)c1ccccc1 (stereo unspecified)	-1.14% (active)
COC(=O)/C=C1\SC(=Nc2ccc(F)cc2)N(CCc2c[nH]c3ccccc23)C1=O	73.7%
CCC(C)(c1cc(C(C)(C)C)c(O)c(C(C)(C)C)c1)c1cc(C(C)(C)C)c(O)c(C(C)(C)C)c1	99.3%
Cc1sc2ncnc(Sc3nc4ccccc4[nH]3)c2c1C	-54.7% (active)
Nc1c(C(=O)Nc2cccc3ccccc23)sc2nc3c(cc12)CCCC3	-11.1% (active)
COc1cc(/C=C/c2cc(/C=C/c3ccc(O)c(OC)c3)n(C(=O)c3ccccc3Br)n2)ccc1O	-23.9% (active)
CN1C(=O)/C(=C/c2ccc(C(=O)Nc3ncc(Cc4cccc(C(F)(F)F)c4)s3)cc2)SC1=S	43.3%
COc1cc(C2CC(c3ccc(C)cc3)=NN2C=O)ccc1Oc1nc2c(c(=O)n(C)c(=O)n2C)n1C (stereo unspecified)	111%
CCn1c2ccccc2c2cc(C(O)c3cccc4ncccc34)ccc21 (stereo unspecified)	10.5%
